Cruzain Triton: blocks cruzain activity in presence of Triton detergent; P25779; purified cruzain, Z-FR-AMC fluorescence, 0.01% Triton; Potency, µM, usual class: inhibitors; 0.43% of 200,000 active; AID 1478; note: nearly all actives have a fitted effect of over 40% in size
Target sequence (P25779 123-467 limits assumed): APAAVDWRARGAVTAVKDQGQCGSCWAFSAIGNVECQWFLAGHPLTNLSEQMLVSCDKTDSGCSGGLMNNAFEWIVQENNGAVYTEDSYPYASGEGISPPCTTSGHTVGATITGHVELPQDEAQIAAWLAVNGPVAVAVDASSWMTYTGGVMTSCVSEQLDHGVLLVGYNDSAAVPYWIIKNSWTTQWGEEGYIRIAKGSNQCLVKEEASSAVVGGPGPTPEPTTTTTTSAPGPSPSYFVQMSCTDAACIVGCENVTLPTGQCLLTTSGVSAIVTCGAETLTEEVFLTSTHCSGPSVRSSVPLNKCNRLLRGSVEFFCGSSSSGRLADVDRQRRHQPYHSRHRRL
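Enzyme 1.5 nM, Z-FR-AMC 2 uM, NaOAc 100 mM pH 5.5, DTT 5 mM, Triton X-100 0.01%; 15 min RT compound preincubation; kinetic ex360/em450, 60 s delta.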
Cruzain noTriton: blocks cruzain activity in detergent-free assay. P25779. purified cruzain, Z-FR-AMC fluorescence, no detergent. Potency, µM, actives largely listed as inhibitors. 2.3% of 200,000 active. AID 1476; note: nearly all actives have a fitted effect of over 40% in size
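Detergent-free condition (0.00005% Triton X-100) in acetate buffer pH 5.5 with DTT. 1.5 nM enzyme and compound were pre-mixed 15 min, then 2 uM Z-FR-AMC substrate added; reaction progress from fluorescence change between first and third reads (60 s).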
Of the large screens only hits and unclear results are named; the others gave an inactive call. An excerpt weighted towards active compounds, which were near 2.5% of everything screened. Calls come from the whole dose curve; as a rule, active = well fitted curve in the direction sought with a large enough effect; inconclusive = small, poorly fitted or top-dose-only effect, or another doubt; inactive = no such curve, though single readings can be large; an effect the other way counts as inactive or inconclusive.

Cc1cccc(OCC(=O)NC(C)C(=O)N/N=C/c2c(OCc3ccccc3)ccc3ccccc23)c1 (stereo unspecified)	Cruzain noTriton 15.8µM
N#Cc1nc(-c2cccc3ccccc23)oc1N1CCCCC1	Cruzain noTriton inconclusive
Cc1ccc(CNC(=O)c2cc3c(=O)n4cccc(C)c4nc3n(CC3CCCO3)c2=N)cc1 (stereo unspecified)	Cruzain noTriton inconclusive
C=Cc1ccc(Cn2c(=O)cc(C)c3c(C)nn(-c4ccccc4)c32)cc1	none
COc1ccc([N+](=O)[O-])cc1C1NN=C(c2ccccc2O)S1 (stereo unspecified)	Cruzain noTriton 20µM
COc1ccc(S(=O)(=O)c2c(C(=O)c3ccc(C)c(C)c3)cnc3ccc(C)cc23)cc1	Cruzain noTriton 13µM
CCOC(=O)c1sc(NC(=O)CSc2nnnn2-c2ccccc2)c(C(=O)OCC)c1C	none
CCn1c(-c2nonc2NC(=O)c2ccccc2)nc2ccccc21	none
CCOC(=O)C1=C(O)/C(=C/c2ccccn2)SC1=Nc1ccc(Cl)cc1	Cruzain noTriton inconclusive
C[C@@H](C(=O)Nc1ccc2ccccc2c1)[C@@H]1C[C@@]1(C)[C@@H](NS(=O)(=O)c1ccc2ccccc2c1)c1ccccc1	Cruzain noTriton 7.9µM
O=C(CSc1nnc(-c2ccc(F)cc2)c2ccccc12)Nc1cccc(Cl)c1	Cruzain noTriton 16µM
O=C(NC(=S)Nc1ccc(N2CCOCC2)c(Cl)c1)c1cncc(Br)c1	none
CCCCCn1c(N)c(-c2nc3ccccc3o2)c2c([N+](=O)[O-])nn(C)c(=O)c21	Cruzain noTriton inconclusive
COc1cc(Cl)c(C)cc1Nc1c2c(nc3ccccc13)CCC2	none
COc1ccccc1NC(=O)C1CCN(S(=O)(=O)c2ccc3[nH]c4c(c3c2)CCCCC4)CC1	Cruzain noTriton 20µM
COc1ccc(S(=O)(=O)n2nc(OC(=O)c3ccco3)cc2N)cc1	Cruzain Triton 12.6µM, Cruzain noTriton 20µM
Cc1ccc(CNC(=O)c2nn(C)c3c2CSc2ccc(C)cc2-3)cc1	Cruzain noTriton 20µM
N#Cc1c(NC(=O)CSc2ncn(-c3ccccc3)n2)sc2c1CCCC2	Cruzain noTriton inconclusive
Cc1ccc(NC2=C(CC(=O)O)C(c3ccccc3)N(c3ccc(C)cc3)C2=O)cc1 (stereo unspecified)	none
CC(=NCC(=O)O)c1ccccc1	none
Cc1ccc2nc3c(cc(C(=O)NCc4cccnc4)c(=N)n3C(C)C)c(=O)n2c1	Cruzain Triton 31.6µM, Cruzain noTriton inconclusive
CCc1ccc(CNC(=O)CN2C(=O)CSc3c2c(C)nn3-c2ccccc2)cc1	none
Cc1cc2ccccc2c[n+]1CC(O)C[n+]1cc2ccccc2cc1C	none
CC(=O)Nc1nc(-c2ccc(Br)s2)cs1	Cruzain noTriton 13µM
O=C(NC(=S)Nc1ccc(N2CCCCC2)c(Cl)c1)c1ccc2c(c1)OCCO2	Cruzain noTriton 25µM
Cc1ncn(-c2ccccc2O)c1C	none
CSc1ccc(/C=C(\NC(=O)c2ccc(C)cc2)C(=O)Nc2cccc(C)c2)cc1	Cruzain noTriton 7.9µM
Fc1cccc(Cl)c1/C=N\N=C1c2ccccc2-c2ccccc21	none
Cc1ccc(NCCC(=O)c2ccc(Br)cc2)cc1	Cruzain noTriton 20µM
O=C(CSc1ccc(-c2nc3ccccc3[nH]2)cn1)Nc1ccc(S(=O)(=O)N2CCCC2)cc1	Cruzain noTriton 32µM
O=C(CN1C(=O)S/C(=C\C=C\c2ccccc2)C1=O)Nc1ccc(O)cc1	none
Cc1ccc(Sc2ccc(N3CCC(C(=O)Nc4ccc(Cl)cc4)CC3)nn2)cc1	none
CCC(C)NC(=O)CSc1ccc(Cl)cc1 (stereo unspecified)	none
C=CCC(Nc1ccc(OC)cc1)(C(=O)OCC)c1ccccc1 (stereo unspecified)	none
O=C(/C=C\C=C/c1ccc2c(c1)OCO2)N1CCCCC1	none
COc1ccc(Nc2nnc(SCc3cc([N+](=O)[O-])cc4c3OCOC4)s2)cc1	Cruzain noTriton 20µM
CCCCc1nn2c(=O)cc(COC(=O)CNC(=O)COc3ccc(C)cc3)nc2s1	none
O=S(=O)(NCc1ccccc1)c1ccc(S(=O)(=O)N2CCCCC2)cc1	Cruzain noTriton inconclusive
CCCCCN1C(C(=O)c2ccccc2)=C(NC(=O)c2ccccc2Cl)c2ccccc2S1(=O)=O	Cruzain noTriton 10µM
O=C(NCc1nc2ccccc2[nH]1)c1ccco1	none
COc1cccc(NC(=O)CSc2nc3ccccc3cc2Cc2ccccc2)c1	Cruzain noTriton inconclusive
CCCC12CN3CC(CCC)(CN(C1)C3c1c[nH]c3ccccc13)C2=O (stereo unspecified)	none
CCn1nc([N+](=O)[O-])c(C(C#N)c2nc3cc(C(F)(F)F)ccc3s2)c(Cl)c1=O (stereo unspecified)	Cruzain Triton 22µM, Cruzain noTriton inconclusive
O=C(Cc1ccccc1)Nc1cccc(N2CCCC2)c1	Cruzain noTriton 25µM
O=C(Nc1nc(-c2ccccn2)cs1)c1ccc(Br)s1	Cruzain noTriton inconclusive
CCOC(=O)C1=C(CSc2nc(-c3ccccc3)ccc2C#N)OC(N)=C(C#N)C1c1ccccc1 (stereo unspecified)	Cruzain noTriton 25µM
O=[N+]([O-])c1ccc(CSc2nc3ccccc3[nH]2)cc1	none
O=c1oc2c(CN3CCOCC3)c(O)c(Cl)cc2c2c1CCCC2	Cruzain Triton 28.2µM, Cruzain noTriton inconclusive
O=C(Nc1cccc2ccccc12)c1nn(C23CC4CC(CC(C4)C2)C3)cc1Br	Cruzain noTriton 10µM
Cc1cccc(NC(=O)c2ccc(Cn3nc(N4CCN(c5ccccc5)CC4)ccc3=O)o2)c1C	Cruzain noTriton inconclusive
Cc1ccc2c(CC(=O)Nc3ccc(S(=O)(=O)N4CCCC(C)C4)cc3)coc2c1 (stereo unspecified)	Cruzain noTriton inconclusive
COc1ccc2c(CNCc3cccs3)c(C(=O)O)n(Cc3ccccc3C)c2c1	none
Clc1ccccc1-c1cc(NCc2ccccc2)ncn1	none
O=C(Nc1ccc(C(=O)OCc2cc(=O)n3nc(C4CC4)sc3n2)cc1)c1cccc(F)c1	none
Cc1noc(C)c1COc1ccc(C(=O)OCC(=O)Nc2cccc(S(=O)(=O)N3CCOCC3)c2)cc1	Cruzain noTriton inconclusive
Cc1cc2nc(-c3ccc(SCC(=O)Nc4ccc(S(=O)(=O)N5CCCC5)cc4)nc3)[nH]c2cc1C	Cruzain noTriton inconclusive
C=C(C)CNCCN	none
Cc1ccccc1-c1nc(CS(=O)(=O)CC(=O)Nc2cccc(C(F)(F)F)c2)c(C)o1	none
CCOC(=O)c1sc(NC(=O)Nc2ccccc2F)nc1C	none
Cc1cc(OCC(=O)Nc2ccc(N3CCN(C(=O)c4ccco4)CC3)cc2)cc(C)c1Cl	none
Cc1ccc(C)c2nc3sc(C(=O)N4CCCc5ccccc54)c(N)c3cc12	none
COc1cccc(NC(=O)CN2C(=O)C3(SCC(=O)N3c3cc(C)cc(C)c3)c3ccccc32)c1 (stereo unspecified)	Cruzain noTriton inconclusive
Cc1cccc(C)c1Nc1nc2ccccc2nc1NS(=O)(=O)c1ccccc1	none
O=C(c1ccc(COc2c(F)c(F)c(F)c(F)c2F)o1)N1CCN(Cc2ccc3c(c2)OCO3)CC1	Cruzain Triton 28.2µM, Cruzain noTriton inconclusive
Cc1ccc(F)cc1NCC(=O)Nc1ccc(Br)cc1	none
C[C@@H](C(=O)Nc1ccc2ccccc2c1)[C@H]1C[C@]1(C)[C@H](NS(=O)(=O)c1ccc(-c2ccccc2)cc1)c1ccccc1	Cruzain noTriton 3.2µM
NS(=O)(=O)c1ccc(NC(=O)N2c3ccccc3Sc3ccccc32)cc1	none

High-throughput results as filed in PubChem.
